# PubChem BioAssay AID1259423 (Fisher Drug Discovery Resource Center, 2018)
# Several values for one entry are separate records, joined by “and”; a condition that tells them apart may be missing. Identical values can stand only once. In all, about 270,000 compounds went through this assay and about 410 (0.15%) were called active. This is one part of a sample in which actives are shown more often than they occur. Cut-off read from the data, not from the text of the source: active = activation above about 40%; inactive = the rest, inconclusive results apart. Where a structure was tested more than once in an assay, its records may differ in their call.
# System: Aedes aegypti neuropeptide Y-like receptor 7 (NPYLR7)
# Experiment: agonists of mosquito NPYLR7 receptor, primary screen, cell-based, Aedes aegypti, calcium fluorescence, mosquito biting behavior (AID 1259423);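 note: 0% = vehicle and 100% = reference agonist at the receptor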
# Details: HEK293T NPYLR7/Galpha15, GCaMP6s calcium fluorescence, at 10 µM, stronger effect = higher value
# [1] = measured here: Max-Min RFU normalised activation
Compound,activation,activation [1]
COCCNC(=S)N(CCC#N)CCN(CCC#N)C(=S)NCCOC,-2.49% (inactive),-3.45%
CCOC(=O)Nc1cc(=O)c2cc(C)ccc2o1,0.463% (inactive),-6.18%
Cc1ccc(F)c(-n2nnnc2CSCC(=O)NC(C)(C)C)c1,1.4% (inactive),3.68%
COc1cccc(CN(CC(O)COCC(C)C)CC2CCCO2)c1 (stereo not given),23.7% (inactive),17.6%
O=C(CCc1ccco1)N1CCc2onc(-c3ccc(C(F)(F)F)cc3)c2C1,3.67% (inactive),-10.1%
N#CCc1nc2ncc(Br)cc2[nH]1,-4.5% (inactive),-5.31%
Cc1c(C(=O)NCc2ccc(C#N)cc2)sc(=O)n1Cc1ccc(C(=O)N(C)C)cc1,2.34% (inactive),-0.426%
COc1ccc(NCc2cccc(F)c2)cc1N1CCOC1=O,11.9% (inactive) and 1.76% (inactive),10.7% and -0.214%
N#C/C(=C\c1ccc2noc(-c3ccccc3)c2c1)C(=O)Nc1ccccc1C#N,22.3% (inactive),18.1%
CCCCCCCC(=O)Nc1c(-c2ccc(Cl)cc2)nc2cc(C)ccn12,-5.12% (inactive),1.14%
O=S(=O)(Cc1ccc(F)cc1)NCc1ccccc1OC(F)F,1.17% (inactive),1.23%
CCn1c(N2CCN(Cc3cccc4ccccc34)CC2)nc2c1c(=O)[nH]c(=O)n2C,1.95% (inactive),4.2%
CN1CCOC(CCNC(=O)CCC(=O)N2CCCCCC2)C1 (stereo not given),1.36% (inactive),-0.93%
Cc1nn(-c2ccc(F)cc2F)c(C)c1CCC(=O)N1Cc2cccc3cccc(c23)C1,4.97% (inactive),3.44%
O=C(c1cnn(-c2ccccc2)n1)N1CCCC(COCc2ccccc2)C1 (stereo not given),97.3% (active),92.7%
CCOc1ccc(/C=C(\C#N)c2[nH]nc(N)c2C#N)cc1OCC,-1.82% (inactive),-4%
COc1ccc(C(=O)NNc2nc3c(C)c(C)ccc3s2)cc1,3.57% (inactive),-0.501%
O=C(O)C1CC2CCCC(C1)C2=O (stereo not given),2.14% (inactive),1.09%
CCN(CC)c1ccc2cc(-c3nnc(Nc4ccccc4F)s3)c(=O)oc2c1,-10.4% (inactive),-12.8%
CN(c1ccccc1)c1nnc(C(O)c2cc(F)c(F)c(F)c2)s1 (stereo not given),0.561% (inactive),-0.28%
COc1ccc2cc(C3CN(C(=O)c4ccc[nH]4)CCO3)ccc2c1 (stereo not given),-5.79% (inactive),-7.4%
CC1CCC(C(C)C)C(OCC(O)CN2CCN(CCO)CC2)C1 (stereo not given),0.73% (inactive),22.3%
O=P1(Nc2cc(C(F)(F)F)ccc2Cl)C=C(c2ccccc2)OC(c2ccccc2)=C1,52.5% (active),88.3%
Brc1ccc2nc(-c3ccccc3)c(NC3CCCCC3)n2c1,-4.85% (inactive),5.22%
Cc1nc2c(=O)n(CC(=O)Nc3ccc(F)cc3)nc(-c3ccc(F)cc3)c2s1,-3.19% (inactive),-5.39%
CCOc1ccc(NC(=O)CSc2nc3c(c(=O)n2CCOC)SC(C)C3)cc1 (stereo not given),3.32% (inactive),0.972%
CC(c1cccs1)N(C)C(=O)c1n[nH]c(C2CC2)c1Br (stereo not given),-2.08% (inactive),0.622%

Compound,activation,activation [1]
CCC(CO)[n+]1c(C)cc(C=C2Sc3ccccc3N2CC)cc1C (stereo not given),56.5% (active),44.4%
COc1cc2c(cc1OC)C(c1ccccc1)N(C(=O)c1cc3c(s1)-c1ccccc1OC3)CC2 (stereo not given),-0.991% (inactive),6.66%
CCOC(=O)Cc1csc(=Nc2ccc(OC)cc2)n1CCO,-15.9% (inactive),-20.5%
CCCN(C(=O)Cn1nc(C)c2ccccc2c1=O)[C@@H]1CCCC[C@H]1O,0.206% (inactive),-0.142%
CC1CN(C(=O)NCC(C)N(C)c2ccccc2)CC(C)O1 (stereo not given),4.84% (inactive),1.94%
COC(=O)C1Cc2ccccc2CN1Cc1cccc(C(=O)N(C)C)c1 (stereo not given),1.77% (inactive),-13.5%
CCOc1nc(-c2ccc(C(F)(F)F)cc2)n(-c2ccc(NCC(O)COCc3ccccc3)cc2)n1 (stereo not given),-2.33% (inactive),4.92%
CC(=O)N1CCC(C(=O)N2CCCC(C(=O)c3ccc(C(F)(F)F)cc3)C2)CC1 (stereo not given),0.616% (inactive),-1.09%
O=C1NC(c2ccc(Cl)cc2)C(C(=O)c2ccccc2)C(O)(C(F)(F)F)N1 (stereo not given),-3.23% (inactive),-4.42%
C/C=C\COC1CCCN(C(=O)COc2ccc(Cl)cc2)C1 (stereo not given),-4.16% (inactive),-5.2%
COc1ccc(CN(Cc2nc(C(=O)O)co2)C(C)c2ccccc2)c(OC)c1 (stereo not given),10.6% (inactive),6.62%
O=C1CCCCCCCCCOCCCCCO1,1.79% (inactive),0.962%
COc1ccc(C=CC(=O)c2ccc(I)cc2)cc1OC,1.5% (inactive),6.21%
COc1ccc(-c2cccc(-c3nnc(C)s3)c2)c(OC)c1,2.95% (inactive),1.01%
Nc1[nH]n(-c2c(Cl)cc(Cl)cc2Cl)c(=O)c1N=Nc1cccc(C(F)(F)F)c1,-0.505% (inactive),-6.22%
CCCCCCC(=O)Nc1c(-c2ccc(OC)c(OC)c2)nc2cc(C)ccn12,-2.82% (inactive),4.02%
Cc1ccc(Sc2ncccc2C(=O)N2CCN(c3nccc(-c4cccc(C(F)(F)F)c4)n3)CC2)cc1,14% (inactive),18.9%
N#CC1C(=N)SC(=N)C(C#N)C1c1ccco1 (stereo not given),-5.34% (inactive),-2.82%
COc1ccc(CC2c3cc(OC)c(OC)cc3CC[N+]2(C)CCC(=O)OCCCCCOC(=O)CC[N+]2(C)CCc3cc(OC)c(OC)cc3C2Cc2ccc(OC)c(OC)c2)cc1OC (stereo not given),41.9% (inactive) and -3.83% (inactive) and 69.2% (active),33.2% and 2.45% and 52.5%
Cc1c(CN2CCn3cncc3C2)c(=O)n(-c2ccccc2)n1C,20.8% (inactive),15.6%
CCc1nc2ccc(C(=O)N(C)Cc3ccco3)cn2c1N(C)CCC(C)C,-5.57% (inactive),-12.5%
CCOC(=O)C1CCN(C(=O)CC2CSc3nc4c(c(=O)n32)CCCC4)CC1 (stereo not given),-0.315% (inactive),-2.68%
CCCC(C(=O)OCCN(CC)CC)(c1ccccc1)c1ccccc1,3.25% (inactive) and -1.52% (inactive) and 68.5% (active),-42.8% and -5.9% and 58.4%
COc1c(C=NNC(=O)c2cc(Br)ccc2O)sc2ccccc12,-6.22% (inactive),-11.5%
Nc1ccc2c3c(cccc13)C(=O)NC2=O,147% (active),136%
O=C(NC1Cc2ccccc2C1)c1ccc(-c2cc(-c3cccc(C(F)(F)F)c3)n[nH]2)cc1,25.1% (inactive),16.8%
CCN1C(=O)CSC1=C(C#N)C(N)=O,4.07% (inactive),-0.252%

Compound,activation,activation [1]
Cc1cnccc1N1CCCN(C(=O)[C@H](N)CC(C)C)CC1,8.21% (inactive),7.83%
CC(C)(Oc1ccc(Cl)cc1)C(=O)Nn1cnc2c(cnn2-c2ccccc2)c1=O,2.94% (inactive),-1.1%
C=CCN(Cc1csc(COc2ccc(C)c(C)c2)n1)C(=O)c1cccc(OC)c1,-4.71% (inactive),3.47%
C=C(C)Cn1c(C2CC(=O)N(c3ccccc3CC)C2)nc2ccccc21 (stereo not given),-1.84% (inactive),23.5%
OCc1ccc(CN2CCC(Oc3ccc(Cl)cc3)CC2)o1,2.49% (inactive),0.105%
Cc1c(F)cccc1C(=O)N1CCOC(c2ccccc2)C1 (stereo not given),0.877% (inactive),-1.3%
O=c1c2ccccc2sn1CN1CCN(c2ccc(C(F)(F)F)cn2)CC1,10.9% (inactive),3.72%
COc1ccc(C(CC(=O)N(C)Cc2cnccn2)c2ccccc2)cc1 (stereo not given),16% (inactive),4.14%
CC(C)COCC(O)CN(Cc1cccn1C)CC1CCCO1 (stereo not given),43.6% (active),42.4%
CC(C)N(CC1CCC(=O)N1)C(=O)c1cc(Cl)c[nH]c1=O (stereo not given),-1.21% (inactive),-6.03%
CCCn1nccc1C(=O)Nc1cc2c(C)cc(=O)oc2cc1C,-4.21% (inactive),-5.15%
CC(=O)Oc1ccc(Cn2c(C)c(C(=O)NCc3ccc(C#N)cc3)sc2=O)cc1,53.2% (active),43.3%
Cc1ccn(-c2ccc(NC3CC4CCC3O4)nn2)n1 (stereo not given),7.09% (inactive),3.85%
Cn1cc(NC(=O)Nc2cccc(N3CCCCCC3)c2)cn1,8.13% (inactive),3.07%
CN(Cc1cc(-c2ccncc2)no1)Cc1cn[nH]c1-c1cccc(F)c1,1.92% (inactive),4.35%
COc1cc(OC)cc(C(NC(=O)Cn2ccccc2=O)c2nccn2C)c1 (stereo not given),5.09% (inactive),2.46%
COc1cccc(/C=C2\Oc3c(ccc4c3CN(Cc3ccncc3)CO4)C2=O)c1,66.8% (active),55.3%
COc1ccc(OC)c(S(=O)(=O)N2CCCC(c3nc4ccccc4s3)C2)c1 (stereo not given),-8.36% (inactive),-7.77%
CC(=O)N1CCc2c(sc(NC(=O)c3cccs3)c2-c2nc3ccccc3s2)C1,3.8% (inactive),5.03%
COc1ccc(CCN2CCC(CN(C)C(=O)c3ccoc3)CC2)cc1,13.3% (inactive),6.16%
NC(=O)CN1C(=O)COc2ccccc21,-19.8% (inactive),-26.8%
C/C=C/c1cc(C(=O)N2CCN(CCO)CC2)cc(OC)c1OC,2.68% (inactive),0.348%
CC(C(=O)O)N1C(=O)/C(=C/c2ccccn2)SC1=S (stereo not given),-2.67% (inactive),-6.6%
COc1ccc(C)c2sc(N(CCCN3CCOCC3)C(=O)c3ccc([N+](=O)[O-])cc3)nc12,-0.485% (inactive),-6.29%
O=C(O)c1[nH]ncc1CN1CCCC(c2[nH]ncc2Cc2ccccc2)C1 (stereo not given),2.78% (inactive),3.74%
O=C1OCCN1Cc1nc(CCc2ccccc2)nn1-c1ccccn1,-2.22% (inactive),-8.03%
